What was measured:
Assay in all cases: yeast three-hybrid, YBZ-1, SC-Leu-His + 0.5 mM 3-AT, 4 days
Settings in all cases: tags: N-Gal4 AD-HA kept; label: inside an RPR1-promoter hybrid RNA with tandem MS2 sites; ssRNA
[1] = biological target: PUM1 PUF domain R5-KAR (Homo sapiens, UniProt Q14671 828-1176, C1007K;R1008A;Q1011R)
Method in brief: (§1)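 A centromeric plasmid in strain YBZ-1 co-expressed Pumilio-1 PUF domain libraries, randomized at the three base-contacting residues of each repeat, with matching RNA elements; the strain carries a LexA–MS2 coat fusion and a HIS3 reporter. After four days on SC-Leu (input) or SC-Leu-His + 0.5 mM 3-AT (selection), the repeat regions were PCR-amplified and Illumina-sequenced. The interaction score is the log change in variant frequency from input to selection, using log2 and a pseudocount of 1 where absent.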

[2] = biological target: PUM1 PUF domain R5-KQS (Homo sapiens, UniProt Q14671 828-1176, C1007K;R1008Q;Q1011S)
Method in brief: as §1

[3] = biological target: PUM1 PUF domain R5-EWF (Homo sapiens, UniProt Q14671 828-1176, C1007E;R1008W;Q1011F)
Method in brief: as §1

[4] = biological target: PUM1 PUF domain R5-DQE (Homo sapiens, UniProt Q14671 828-1176, C1007D;R1008Q;Q1011E)
Method in brief: as §1

[5] = biological target: T1, PUM1 PUF domain R6-KWL (Homo sapiens, UniProt Q14671 828-1176, N1043K;Y1044W;Q1047L)
T1 sequence: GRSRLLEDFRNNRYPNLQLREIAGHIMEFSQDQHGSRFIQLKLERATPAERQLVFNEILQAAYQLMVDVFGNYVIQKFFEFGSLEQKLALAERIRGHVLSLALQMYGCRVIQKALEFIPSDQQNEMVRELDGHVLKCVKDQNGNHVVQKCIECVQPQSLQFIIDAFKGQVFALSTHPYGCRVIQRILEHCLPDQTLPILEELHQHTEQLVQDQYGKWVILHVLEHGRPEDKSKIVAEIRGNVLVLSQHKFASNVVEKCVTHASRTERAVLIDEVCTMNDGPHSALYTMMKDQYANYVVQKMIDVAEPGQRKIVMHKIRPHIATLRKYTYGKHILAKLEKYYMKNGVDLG
Method in brief: as §1

[6] = biological target: PUM1 PUF domain R7-DWE (Homo sapiens, UniProt Q14671 828-1176, S1079D;N1080W)
Method in brief: as §1

[7] = biological target: PUM1 PUF domain R8-VYR (Homo sapiens, UniProt Q14671 828-1176, N1122V;Q1126R)
Method in brief: as §1

[8] = biological target: PUM1 PUF domain R3-AFP (Homo sapiens, UniProt Q14671 828-1176, C935A;R936F;Q939P)
Method in brief: as §1

[9] = biological target: PUM1 PUF domain R8-HFM (Homo sapiens, UniProt Q14671 828-1176, N1122H;Y1123F;Q1126M)
Method in brief: as §1

[10] = biological target: PUM1 PUF domain R3-WFG (Homo sapiens, UniProt Q14671 828-1176, C935W;R936F;Q939G)
Method in brief: as §1

What does the source list for “GGCUAGAACUAGUGGAUCCCCCGGCGCCCGGCGGCUCGAGCCCGGGUAAGUGUCAAUAGUCUGCAUGCCGCCGGGCGCCAUGCCUGCAGGUCGACUCUAGAAAACAUG”?
binding signal [1]: 4.29 log2 enrichment (interaction score); binding signal [2]: 3.98 log2 enrichment (interaction score)

For “GGCUAGAACUAGUGGAUCCCCCGGCGCCCGGCGGCUCGAGCCCGGGUAAGUGUUAAUAGUCUGCAUGCCGCCGGGCGCCAUGCCUGCAGGUCGACUCUAGAAAACAUG”, which binding signal [1] is on record?
The binding signal was 2.72 log2 enrichment (interaction score).

What about the binding signal [3] of the same sequence?
The binding signal was 3.15 log2 enrichment (interaction score).

Which binding signal [4] does the source give for “GGCUAGAACUAGUGGAUCCCCCGGCGCCCGGCGGCUCGAGCCCGGGUAAGUGUGAAUAGUCUGCAUGCCGCCGGGCGCCAUGCCUGCAGGUCGACUCUAGAAAACAUG” here?
Its binding signal is 3.83 log2 enrichment (interaction score).

What does the source list for “GGCUAGAACUAGUGGAUCCCCCGGCGCCCGGCGGCUCGAGCCCGGGUAAGUGUAAAUAGUCUGCAUGCCGCCGGGCGCCAUGCCUGCAGGUCGACUCUAGAAAACAUG”?
binding signal [5]: 5.66 log2 enrichment (interaction score); binding signal [6]: 2.44 log2 enrichment (interaction score); binding signal [2]: 0.39 log2 enrichment (interaction score); binding signal [7]: 4.52 log2 enrichment (interaction score); binding signal [8]: 5.95 log2 enrichment (interaction score)

With “GGCUAGAACUAGUGGAUCCCCCGGCGCCCGGCGGCUCGAGCCCGGGUAAGCGUAAAUAGUCUGCAUGCCGCCGGGCGCCAUGCCUGCAGGUCGACUCUAGAAAACAUG” as the sequence, how does the binding signal [7] read?
The binding signal was 5.17 log2 enrichment (interaction score).

What about the binding signal [9] of the same sequence?
Its binding signal is 2.95 log2 enrichment (interaction score).

For “GGCUAGAACUAGUGGAUCCCCCGGCGCCCGGCGGCUCGAGCCCGGGUAAGUGUAAGUAGUCUGCAUGCCGCCGGGCGCCAUGCCUGCAGGUCGACUCUAGAAAACAUG”, which binding signal [10] is on record?
Its binding signal is 2.77 log2 enrichment (interaction score).

For “GGCUAGAACUAGUGGAUCCCCCGGCGCCCGGCGGCUCGAGCCCGGGUAAGUGUAAUUAGUCUGCAUGCCGCCGGGCGCCAUGCCUGCAGGUCGACUCUAGAAAACAUG”, which binding signal [10] is on record?
Its binding signal is 2.57 log2 enrichment (interaction score).
